# Values joined by “and” are separate entries in the source; they are usually repeats but may differ in a detail not shown here. Identical values can stand only once. Values without a mark were called inactive. Results filed as inconclusive are left out. Active and inactive are the calls of the source. Unless noted, calls come from the whole dose curve; as a rule, active = well fitted curve in the direction sought with a large enough effect; inconclusive = small, poorly fitted or top-dose-only effect, or another doubt; inactive = no such curve, though single readings can be large; an effect the other way counts as inactive or inconclusive.
# Assays:
# [1] = qHTS assay for environmental chemicals that activate the Aryl hydrocarbon Receptor (AhR) signaling pathway (AID 651777); conditions: 1A2-DRE human hepatoma cells, luciferase, 24 h; activation: stronger effect = higher value; note: nearly all actives have a fitted effect of over 15% in size; note: potency is the fitted concentration of half-maximal effect; for activation: % of control where 0% means no effect
# Outline: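 Following a 24 hr incubation with test chemicals at 37 C and 5% CO2, 1A2-DRE human hepatoma cells received One-Glo reagent; after 30 min at room temperature, luciferase output reflected CYP1A2 induction via AhR.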
# [2] = target: Peroxisome proliferator-activated receptor alpha (Homo sapiens) (UniProt Q07869); test: qHTS assay for small molecule agonists of the peroxisome proliferator-activated receptor alpha (PPARalpha) signaling pathway (AID 651778); conditions: PathHunter PPARalpha complementation, chemiluminescence, 6 h; max response: stronger effect = higher value; note: % of control where 0% means no effect
# Outline: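 Chemiluminescence from complemented enzyme reported PPARalpha activation in cells after 6 hr of compound treatment at 37 C. The detection reagent was incubated for 60 min at room temperature, and compounds were scored as agonists.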
# [3] = qHTS assay for small molecule agonists of the antioxidant response element (ARE) signaling pathway measured by Nrf2-dependant transcriptional activity (AID 720636; active = well fitted curve in the direction sought with a large enough effect in the repeat runs; an effect the other way counts as inactive or inconclusive; note: potency is the fitted concentration of half-maximal effect;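 for activation: HepG2 cells with an ARE-driven luciferase reporter; % of control where 0% means no effect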); conditions: ARE-luc HepG2, Nrf2 luciferase reporter, 16 h; series mostly up to 92.4 µM
# Outline: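 ONE-Glo luminescence, read 30 min after reagent addition at room temperature, reflected ARE reporter activity in HepG2 cells that had been incubated with compound for 16 hr at 37 C in 1% dialyzed FBS.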
# [4] = target: Nuclear receptor ROR-gamma (Homo sapiens) (UniProt P51449); test: qHTS assay for small molecule antagonists of the retinoid-related orphan receptor gamma (ROR-gamma) signaling pathway (AID 651802); conditions: ROR-gamma antagonist cell reporter assay; series mostly up to 92.2 µM; note: nearly all actives have a fitted effect of over 60% in size; note: potency is the fitted concentration of half-maximal effect
# Outline: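 CHO, TET-inducible ROR + RORE-LUC reporter, 1536-well qHTS. Compound pinned, doxycycline added, 16hr 37C/5% CO2. ONE-Glo, 30 min RT, luminescence; signal drop scored as antagonism.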
# [5] = target: Arylsulfatase A (Homo sapiens) (UniProt P15289); test: qHTS screen for enhancers of Arylsulfatase A (ASA1): LOPAC Validation Assay (AID 720538); conditions: ASA enzyme activity, LOPAC qHTS enhancer assay; series mostly up to 57.5 µM; note: 0% is about no effect
# Outline: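 Read-out: fluorescence at Ex=525/Em=598 nm after 1N NaOH final stop. Patient fibroblasts carrying ASA-I179S had 48h compound exposure, then 14h room-temperature pNCS hydrolysis (0.5mM final) in lysis buffer. Signal increase = enhanced activity.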
# [6] = qHTS for compounds that reverse cellular toxicity of Amyloid beta (A-beta) peptide in yeast: LOPAC Validation Assay (AID 720559); conditions: yeast expressing A-beta; series mostly up to 46.1 µM;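 note: plate controls were DMSO for no effect and equimolar ferric chloride plus clioquinol rescue for full effect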
# Outline: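 OD600 growth readout after 48 hr at 30 C; A-beta-toxic yeast plus pinned compounds in medium. Normalization: DMSO = negative, equimolar FeCl3 + clioquinol = positive.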
# [7] = qHTS for Activators of Parkin Expression: LOPAC Validation Assay (NLuc Reporter) (AID 720572;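 note: 0% = DMSO and 100% = positive control compound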); conditions: Parkin promoter NanoLuc reporter cells, luminescence, percent of positive control, DMSO as zero; series mostly up to 46.1 µM
# Outline: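 Parkin promoter-driven FLuc/NLuc neuronal reporter cells; 24 h plating, 7-pt dose response, 24 h at 37 C/5% CO2; FLuc then NanoLuc reagent, 10 min each, luminescence; DMSO/positive control normalized.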
# [8] = qHTS for Activators of Parkin Expression: LOPAC Validation Assay (FLuc Reporter) (AID 720573;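 note: 0% = DMSO and 100% = positive control compounds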); conditions: Cell line, PRKN promoter firefly luciferase reporter, vehicle wells = 0, positive control = 100%; series mostly up to 46.1 µM
# Outline: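 FLuc luminescence read-out from a neuronal line expressing a Parkin-promoter-driven coincidence reporter. Cells treated 24 h at 37 C, 5% CO2 with compounds at 7 concentrations; signal increase normalized to DMSO and positive control.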
# Chain of Nuclear receptor ROR-gamma (Homo sapiens) (P51449 whole entry, looked up): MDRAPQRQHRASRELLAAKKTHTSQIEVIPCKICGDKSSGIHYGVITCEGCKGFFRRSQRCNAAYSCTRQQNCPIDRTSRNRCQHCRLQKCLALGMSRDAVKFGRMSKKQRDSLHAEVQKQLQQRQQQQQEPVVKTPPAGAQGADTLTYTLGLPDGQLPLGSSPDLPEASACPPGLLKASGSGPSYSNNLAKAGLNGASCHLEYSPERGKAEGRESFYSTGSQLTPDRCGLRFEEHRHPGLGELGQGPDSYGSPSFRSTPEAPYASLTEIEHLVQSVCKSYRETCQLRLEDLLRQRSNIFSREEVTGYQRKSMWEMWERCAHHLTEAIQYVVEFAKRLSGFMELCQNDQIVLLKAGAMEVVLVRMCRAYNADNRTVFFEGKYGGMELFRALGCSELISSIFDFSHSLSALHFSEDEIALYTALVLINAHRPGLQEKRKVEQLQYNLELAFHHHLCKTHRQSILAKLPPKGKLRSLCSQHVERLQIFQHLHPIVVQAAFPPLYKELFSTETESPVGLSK
# Chain of Peroxisome proliferator-activated receptor alpha (Homo sapiens) (Q07869 whole entry, looked up): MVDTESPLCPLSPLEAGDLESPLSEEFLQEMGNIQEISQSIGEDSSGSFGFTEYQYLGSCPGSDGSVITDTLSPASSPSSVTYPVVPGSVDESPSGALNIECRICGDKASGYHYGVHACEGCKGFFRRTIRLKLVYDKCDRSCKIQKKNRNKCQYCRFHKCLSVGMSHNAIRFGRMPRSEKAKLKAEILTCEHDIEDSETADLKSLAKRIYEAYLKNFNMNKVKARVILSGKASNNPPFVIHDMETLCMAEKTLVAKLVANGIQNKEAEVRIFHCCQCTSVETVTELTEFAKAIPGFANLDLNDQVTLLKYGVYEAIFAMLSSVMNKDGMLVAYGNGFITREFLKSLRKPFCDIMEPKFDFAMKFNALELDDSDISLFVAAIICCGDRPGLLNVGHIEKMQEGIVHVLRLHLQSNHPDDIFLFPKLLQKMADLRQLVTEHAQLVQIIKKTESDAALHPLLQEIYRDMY
# Chain of Arylsulfatase A (Homo sapiens) (P15289 whole entry, looked up): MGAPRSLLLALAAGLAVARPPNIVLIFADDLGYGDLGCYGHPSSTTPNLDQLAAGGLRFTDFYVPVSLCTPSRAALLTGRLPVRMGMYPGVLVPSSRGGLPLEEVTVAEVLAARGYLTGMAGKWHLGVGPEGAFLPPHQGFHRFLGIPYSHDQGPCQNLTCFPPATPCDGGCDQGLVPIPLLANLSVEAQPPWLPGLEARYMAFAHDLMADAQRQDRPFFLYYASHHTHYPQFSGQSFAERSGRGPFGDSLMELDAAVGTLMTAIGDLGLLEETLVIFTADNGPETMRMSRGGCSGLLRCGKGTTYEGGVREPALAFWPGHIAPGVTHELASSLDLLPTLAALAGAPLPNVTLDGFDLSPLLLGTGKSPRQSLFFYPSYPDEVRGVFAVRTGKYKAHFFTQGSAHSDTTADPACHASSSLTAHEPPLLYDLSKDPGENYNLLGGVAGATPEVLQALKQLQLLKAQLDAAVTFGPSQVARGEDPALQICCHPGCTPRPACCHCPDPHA
smiles,measurement,setting,value
O=S(=O)(O)C(F)(F)C(F)(F)C(F)(F)C(F)(F)C(F)(F)C(F)(F)C(F)(F)C(F)(F)F,activation,[1],1.49% and 0.543%
same,max response,[2],-0.394% and 4.02%
same,Potency,[3],inactive
COc1ccc(C(c2ccc(OC)cc2)C(Cl)(Cl)Cl)cc1,activation,[1],1.39% and 11.4% and 6.25%
same,max response,[2],12.2% and 6.03% and 0.144%
same,Potency,[4],26.6 µM (active)
same,Potency,[3],inactive
O=[N+]([O-])c1c2ccccc2cc2ccccc12,activation,[1],10%
same,max response,[2],5.89%
same,Potency,[4],inactive
CCCCOC(=O)c1ccccc1C(=O)OCc1ccccc1,activation,[1],12.8% and 3.39%
same,max response,[2],-3.94% and -0.0123%
same,Potency,[4],inactive
same,Potency,[3],inactive
O=C(Nc1ccccc1-c1ccc(Cl)cc1)c1cccnc1Cl,activation,[1],0.984%
same,max response,[2],0.0876%
same,Potency,[3],inactive
Nc1ccccc1N,Potency,[1],39.8 µM (active)
C=CC(=O)NCNC(=O)C=C,activation,[1],1.7% and 2.02%
same,max response,[2],-3.68% and -5.17%
same,Potency,[3],inactive
CCO/N=C(\CC)C1=C(O)CC(c2c(C)cc(C)cc2C)CC1=O (configuration not stated),activation,[1],-2.09%
same,max response,[2],-0.461%
same,Potency,[3],inactive
Clc1cnc(Oc2ccc(Oc3ncc(Cl)cc3Cl)cc2)c(Cl)c1,activation,[1],0.838%
same,max response,[2],2.8%
same,outcome,[5],inactive
same,outcome,[6],inactive
same,outcome,[7],inactive
same,outcome,[8],inactive
same,Potency,[3],inactive
CCCCCCCCCC(CC)c1ccc(S(=O)(=O)O)cc1 (configuration not stated),activation,[1],-1.06%
same,max response,[2],1.36%
same,Potency,[3],inactive
c1cc2ccc3cccc4ccc(c1)c2c34,activation,[1],-0.0456% and 4.28%
same,max response,[2],-3.14% and -4.98%
same,Potency,[4],inactive
same,Potency,[3],inactive
CN(C)[C@@H]1C(=O)C(C(N)=O)=C(O)[C@@]2(O)C(=O)C3=C(O)c4c(O)cccc4[C@@](C)(O)[C@H]3[C@H](O)[C@@H]12,activation,[1],0.477% and 1.23% and -3.54%
same,max response,[2],-3.16% and 0.185% and -4.32%
same,Potency,[3],inactive
O=C(O)COc1ccccc1,activation,[1],0.99%
same,max response,[2],-1.23%
same,Potency,[3],inactive
CC(C)(O)C(=O)Nc1ccc([N+](=O)[O-])c(C(F)(F)F)c1,activation,[1],-1.15%
same,max response,[2],-1.76%
same,Potency,[3],inactive
CCOP(=O)(NC(C)C)Oc1ccc(SC)c(C)c1 (configuration not stated),activation,[1],4% and 2.89%
same,max response,[2],2.22% and -0.0211%
same,Potency,[4],inactive
same,Potency,[3],inactive
OCCCBr,activation,[1],1.3%
same,max response,[2],-3.35%
same,Potency,[4],inactive
same,Potency,[3],inactive
O=[N+]([O-])c1cc([N+](=O)[O-])c2ccccc2c1,activation,[1],11.7%
same,max response,[2],-4.32%
same,Potency,[4],inactive
same,Potency,[3],42.2 µM (active)
C1CCC(NC2CCCCC2)CC1,activation,[1],-1.28% and -0.443% and 0.0289%
same,max response,[2],0.749% and -0.258% and -1.01%
same,Potency,[4],inactive
same,Potency,[3],inactive
CN(C)NC(=O)CCC(=O)O,activation,[1],0.139% and -1.5%
same,max response,[2],0.401% and -4.12%
same,Potency,[4],inactive
same,Potency,[3],inactive
O=[N+]([O-])c1c(Cl)c(Cl)cc(Cl)c1Cl,activation,[1],4.33%
same,max response,[2],0.293%
same,Potency,[4],inactive
same,Potency,[3],inactive
O=C(O)CCCOc1ccc(Cl)cc1Cl,activation,[1],4.85%
same,max response,[2],5.21%
same,Potency,[3],inactive
Nc1ccc(Sc2ccc(N)cc2)cc1,activation,[1],6.89% and 6.82%
same,max response,[2],-3.47% and -0.953%
same,Potency,[4],inactive
same,Potency,[3],inactive
O=C(O)c1cc(Oc2ccc(C(F)(F)F)cc2Cl)ccc1[N+](=O)[O-],activation,[1],2.44%
same,max response,[2],-3.73%
same,Potency,[3],inactive
CCCCCCCCc1ccc(O)cc1,activation,[1],1.65% and 1.55%
same,max response,[2],18.3% and 5.8%
same,Potency,[4],inactive
CC(=O)[O][Hg][c]1ccccc1,activation,[1],-9.33% and -11.2%
same,max response,[2],-13.3% and -4.57%
same,Potency,[4],0.531 µM (active)
same,Potency,[3],inactive
CS(=O)(=O)c1ccc(C(=O)C2C(=O)CCCC2=O)c([N+](=O)[O-])c1,activation,[1],3.32%
same,max response,[2],-3.08%
same,Potency,[3],inactive
O=C(O)C(Cl)Cl,activation,[1],3.85% and 0.254%
same,max response,[2],-0.693% and -4.76%
same,Potency,[4],inactive
same,Potency,[3],inactive
Nc1ccc(Cl)cc1,activation,[1],0.816%
same,max response,[2],8.91%
same,Potency,[4],inactive
same,Potency,[3],inactive
CC(C)Oc1cccc(NC(=O)c2ccccc2C(F)(F)F)c1,activation,[1],11.8%
same,max response,[2],3.69%
same,Potency,[3],inactive

# Reference: PubChem BioAssay (NCATS)
